Reference: the supplement of paper PMC9492666
Structures can show the parent of a compound that is named as a salt.

What was measured:
HCC1937 = assay: relative cell viability, compound + RSL3, vs DMSO (fraction of DMSO control); higher = less growth inhibition; conditions: 72 h
MDA-MB-231 = assay: as above; conditions: 72 h
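Also: breast cancer cell viability read out with the CCK-8 kit after co-treatment of each compound with the ferroptosis inducer RSL3.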

| SMILES | relative cell viability (HCC1937) | relative cell viability (MDA-MB-231) |
| --- | --- | --- |
| Cc1nc(-c2nc(-c3ccc(OC(F)(F)F)cc3)no2)nn1Cc1cccc(N2CCC(S(C)(=O)=O)CC2)c1 + COC(=O)c1ccc([C@H]2c3[nH]c4ccccc4c3C[C@H](C(=O)OC)N2C(=O)CCl)cc1 [RSL3] | 0.417 | 0.559 |
| CC1(C)C[C@H]2C3=CC[C@@H]4[C@@]5(C)CC[C@H](O)[C@@](C)(CO)[C@@H]5CC[C@@]4(C)[C@]3(C)C[C@H](O)[C@@]2(CO)[C@@H](O)[C@@H]1O [Gymnemagenin] + COC(=O)c1ccc([C@H]2c3[nH]c4ccccc4c3C[C@H](C(=O)OC)N2C(=O)CCl)cc1 [RSL3] | 0.571 | 0.657 |
| O=c1c(-c2ccc(O)cc2)coc2cc(O)ccc12 [Daidzein] + COC(=O)c1ccc([C@H]2c3[nH]c4ccccc4c3C[C@H](C(=O)OC)N2C(=O)CCl)cc1 [RSL3] | 0.865 | 0.608 |
| O=C1c2cccc(O)c2C(=O)c2c(O)cccc21 [Antrapurol] + COC(=O)c1ccc([C@H]2c3[nH]c4ccccc4c3C[C@H](C(=O)OC)N2C(=O)CCl)cc1 [RSL3] | 0.583 | 0.537 |
| O=C(Nc1ccncc1)c1cc([N+](=O)[O-])ccc1Cl + COC(=O)c1ccc([C@H]2c3[nH]c4ccccc4c3C[C@H](C(=O)OC)N2C(=O)CCl)cc1 [RSL3] | 0.297 | 0.438 |
| NC(N)=N/N=C/c1cccc(Cl)c1Cl [Raphin1 acetate] + COC(=O)c1ccc([C@H]2c3[nH]c4ccccc4c3C[C@H](C(=O)OC)N2C(=O)CCl)cc1 [RSL3] | 0.38 | 0.603 |
| CCCCCC=CC(=O)CCc1ccc(O)c(OC)c1 [6-Shogaol] + COC(=O)c1ccc([C@H]2c3[nH]c4ccccc4c3C[C@H](C(=O)OC)N2C(=O)CCl)cc1 [RSL3] | 0.608 | 0.64 |
| COc1cc(N2CCN(C)CC2)ccc1Nc1ncc2c(n1)N(C)c1ccccc1C(=O)N2 + COC(=O)c1ccc([C@H]2c3[nH]c4ccccc4c3C[C@H](C(=O)OC)N2C(=O)CCl)cc1 [RSL3] | 0.213 | 0.375 |
| Nc1ncnc2c1ncn2C1OC(COP(=O)(O)O)C(O)C1O (configuration not stated) [Adenosine 5'-monophosphate monohydrate] + COC(=O)c1ccc([C@H]2c3[nH]c4ccccc4c3C[C@H](C(=O)OC)N2C(=O)CCl)cc1 [RSL3] | 0.932 | 0.622 |
| O=C(OC(C(F)(F)F)C(F)(F)F)N1CCC(C(O)(c2ccc3c(c2)OCO3)c2ccc3c(c2)OCO3)CC1 + COC(=O)c1ccc([C@H]2c3[nH]c4ccccc4c3C[C@H](C(=O)OC)N2C(=O)CCl)cc1 [RSL3] | 0.551 | 0.551 |
| O=C(Nc1cccnc1)N1CCC(Cc2cccc(Oc3ccc(C(F)(F)F)cn3)c2)CC1 + COC(=O)c1ccc([C@H]2c3[nH]c4ccccc4c3C[C@H](C(=O)OC)N2C(=O)CCl)cc1 [RSL3] | 0.727 | 0.644 |
| CC(C)CCC[C@@H](C)[C@H]1CC[C@H]2[C@@H]3CC=C4C[C@@H](O)CC[C@]4(C)[C@H]3CC[C@]12C [Cholesterol] + COC(=O)c1ccc([C@H]2c3[nH]c4ccccc4c3C[C@H](C(=O)OC)N2C(=O)CCl)cc1 [RSL3] | 0.8 | 0.611 |
| O=c1cc(-c2ccc(O)c(-c3c(O)cc(O)c4c(=O)cc(-c5ccc(O)cc5)oc34)c2)oc2cc(O)cc(O)c12 [Amentoflavone] + COC(=O)c1ccc([C@H]2c3[nH]c4ccccc4c3C[C@H](C(=O)OC)N2C(=O)CCl)cc1 [RSL3] | 0.318 | 0.496 |
| CC(C)(C)c1ccc(-c2nc3ccccc3[nH]2)cc1 + COC(=O)c1ccc([C@H]2c3[nH]c4ccccc4c3C[C@H](C(=O)OC)N2C(=O)CCl)cc1 [RSL3] | 0.529 | 0.399 |
| O=C(O)Cc1cccc(OCCCN(Cc2cccc(C(F)(F)F)c2Cl)CC(c2ccccc2)c2ccccc2)c1 + COC(=O)c1ccc([C@H]2c3[nH]c4ccccc4c3C[C@H](C(=O)OC)N2C(=O)CCl)cc1 [RSL3] | 0.418 | 0.686 |
| CC[C@@H]1/C=C(\C)C[C@H](C)C[C@H](OC)[C@H]2O[C@@](O)(C(=O)C(=O)N3CCCC[C@H]3C(=O)O[C@H](/C(C)=C/[C@@H]3CC[C@@H](O)[C@H](OC)C3)[C@H](C)[C@@H](O)CC1=O)[C@H](C)C[C@@H]2OC [Ascomycin] + COC(=O)c1ccc([C@H]2c3[nH]c4ccccc4c3C[C@H](C(=O)OC)N2C(=O)CCl)cc1 [RSL3] | 0.1 | 0.236 |
| CC(=O)Oc1cc(C(F)(F)F)ccc1C(=O)O [Triflusal] + COC(=O)c1ccc([C@H]2c3[nH]c4ccccc4c3C[C@H](C(=O)OC)N2C(=O)CCl)cc1 [RSL3] | 0.717 | 0.492 |
| Cc1nc2ccc(C(=O)N3CCC4(CC3)CC(=O)c3c(cnn3C(C)C)C4)cc2[nH]1 + COC(=O)c1ccc([C@H]2c3[nH]c4ccccc4c3C[C@H](C(=O)OC)N2C(=O)CCl)cc1 [RSL3] | 0.402 | 0.591 |

| SMILES | relative cell viability (HCC1937) | relative cell viability (MDA-MB-231) |
| --- | --- | --- |
| CCCCCCS(=O)(=O)NC(=O)c1ccc(CSCc2ccc(-c3ccccc3)cc2)cc1 + COC(=O)c1ccc([C@H]2c3[nH]c4ccccc4c3C[C@H](C(=O)OC)N2C(=O)CCl)cc1 [RSL3] | 0.403 | 0.676 |
| C=C(C)[C@@H]1CCC2=CC(=O)C[C@@H](C)[C@]2(C)C1 [Nootkatone] + COC(=O)c1ccc([C@H]2c3[nH]c4ccccc4c3C[C@H](C(=O)OC)N2C(=O)CCl)cc1 [RSL3] | 0.509 | 0.613 |
| CCc1ccc(N(CC(C)C)S(=O)(=O)c2ccc(OCC3CCOCC3)c(CO)c2)cc1 + COC(=O)c1ccc([C@H]2c3[nH]c4ccccc4c3C[C@H](C(=O)OC)N2C(=O)CCl)cc1 [RSL3] | 0.53 | 0.581 |
| CCNC1(C(N)=O)CCN(c2ncnc3c2nc(-c2ccccc2Cl)n3-c2ccc(Cl)cc2)CC1 [Otenabant] + COC(=O)c1ccc([C@H]2c3[nH]c4ccccc4c3C[C@H](C(=O)OC)N2C(=O)CCl)cc1 [RSL3] | 0.659 | 0.39 |
| COc1ccc2[nH]cc(CCNC(C)=O)c2c1 [Melatonine] + COC(=O)c1ccc([C@H]2c3[nH]c4ccccc4c3C[C@H](C(=O)OC)N2C(=O)CCl)cc1 [RSL3] | 0.613 | 0.465 |
| CCCCCCCCCCCCCCCC(=O)NCCO [Palmidrol] + COC(=O)c1ccc([C@H]2c3[nH]c4ccccc4c3C[C@H](C(=O)OC)N2C(=O)CCl)cc1 [RSL3] | 0.655 | 0.77 |
| COc1ccc(-c2cc(=O)c3c(O)c(OC)c(O)cc3o2)cc1OC [Eupatilin] + COC(=O)c1ccc([C@H]2c3[nH]c4ccccc4c3C[C@H](C(=O)OC)N2C(=O)CCl)cc1 [RSL3] | 0.354 | 0.496 |
| O=C(O)CN(CC(=O)O)c1ccccc1OCCOc1ccccc1N(CC(=O)O)CC(=O)O + COC(=O)c1ccc([C@H]2c3[nH]c4ccccc4c3C[C@H](C(=O)OC)N2C(=O)CCl)cc1 [RSL3] | 0.308 | 0.581 |
| Cc1ccc(/C=C2\SC(=S)N(CCCCCC(=O)Nc3ccc(C(=O)O)c(O)c3)C2=O)cc1 + COC(=O)c1ccc([C@H]2c3[nH]c4ccccc4c3C[C@H](C(=O)OC)N2C(=O)CCl)cc1 [RSL3] | 0.632 | 0.577 |
| O=C(O)CCCc1cc2cc(Cl)ccc2n1S(=O)(=O)c1ccc2ncsc2c1 [Lanifibranor] + COC(=O)c1ccc([C@H]2c3[nH]c4ccccc4c3C[C@H](C(=O)OC)N2C(=O)CCl)cc1 [RSL3] | 0.464 | 0.786 |
| CCN(CC)C(=O)N1CCN(C)CC1 [Diethylcarbamazine citrate] + COC(=O)c1ccc([C@H]2c3[nH]c4ccccc4c3C[C@H](C(=O)OC)N2C(=O)CCl)cc1 [RSL3] | 0.61 | 0.581 |
| O=C(O)Cn1nnc(-c2cc(N3CCC(Oc4cc(F)ccc4Br)CC3)no2)n1 + COC(=O)c1ccc([C@H]2c3[nH]c4ccccc4c3C[C@H](C(=O)OC)N2C(=O)CCl)cc1 [RSL3] | 0.428 | 0.632 |
| O=C(/C=C/c1ccc(/C=C/C(=O)Nc2ccc(C3=NCCN3)cc2)cc1)Nc1ccc(C2=NCCN2)cc1 + COC(=O)c1ccc([C@H]2c3[nH]c4ccccc4c3C[C@H](C(=O)OC)N2C(=O)CCl)cc1 [RSL3] | 0.296 | 0.378 |
| COc1ccc(-n2c(SCCCN3C(=O)c4cccc5cccc(c45)C3=O)nnc2-c2ccncc2)cc1 + COC(=O)c1ccc([C@H]2c3[nH]c4ccccc4c3C[C@H](C(=O)OC)N2C(=O)CCl)cc1 [RSL3] | 0.324 | 0.56 |
| O=C(c1c2ccccc2cc2ccccc12)N1CCC(N2CCC[C@@H](C(=O)N3CCOCC3)C2)CC1 + COC(=O)c1ccc([C@H]2c3[nH]c4ccccc4c3C[C@H](C(=O)OC)N2C(=O)CCl)cc1 [RSL3] | 0.352 | 0.366 |
| CC(C)c1onc(-c2c(Cl)cccc2Cl)c1COc1ccc(/C=C/c2cccc(C(=O)O)c2)c(Cl)c1 + COC(=O)c1ccc([C@H]2c3[nH]c4ccccc4c3C[C@H](C(=O)OC)N2C(=O)CCl)cc1 [RSL3] | 0.874 | 0.699 |
| CCC(=O)O[C@]1(C(=O)CCl)[C@@H](C)C[C@H]2[C@@H]3C[C@H](F)C4=CC(=O)C=C[C@]4(C)[C@@]3(F)[C@@H](O)C[C@@]21C [Halobetasol Propionate] + COC(=O)c1ccc([C@H]2c3[nH]c4ccccc4c3C[C@H](C(=O)OC)N2C(=O)CCl)cc1 [RSL3] | 0.393 | 0.592 |
| CC(C)n1c(/C=C/C(O)CC(O)CC(=O)O)c(-c2ccc(F)cc2)c2ccccc21 (configuration not stated) [Fluvastatin sodium salt] + COC(=O)c1ccc([C@H]2c3[nH]c4ccccc4c3C[C@H](C(=O)OC)N2C(=O)CCl)cc1 [RSL3] | 0.504 | 0.547 |
